High-throughput results from PubChem BioAssay.
HSF1 inhib = HSF1 inhibition. NIH3T3-HGL HSE-luciferase, MG132-induced, luminescence 8 h; active compounds read low. activity change, negative = inhibition, % at 7.5 µM (by protocol). actives 0.77% (n = 300,000);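 active = more than half of replicate wells show activity change below -50%, luminescence cut by over half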;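 also: luciferase reports HSF-1 transcriptional activity via heat shock element; 0% = median of DMSO wells and -100% = zero luminescence signal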
NALP1 yeast inh = NALP1 inhibition; S. cerevisiae NALP1/ASC/caspase-1 growth, X-gal OD620, 72 h; inhibition, % at 10 µM; actives 0.61% (n = 280,000); AID 2071; in the data active = inhibition mostly above about 24%, no sharp cut-off; inactive = mostly below about 32%
Hsp70 activator = switches on Hsp70 transcription; HeLa Hsp70 promoter luciferase reporter, luminescence; scaled: vehicle 0, proteasome-inhibitor control 100%; activation, % at 10 µM; actives 0.04% (n = 200,000); AID 1203;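 active = activation above the mean across all tested compounds plus 3 SD, cutoff set per campaign, cut at about 5.5% in these data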;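 also: 100% = MG132 at 30 µM as the positive control and 0% = DMSO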
HSF1 activator = increases HSF-1 driven luciferase reporter signal; AID 504408; NIH3T3-HGL HSF-1 luciferase reporter, MG132, 8 h; 100% = twice DMSO control signal; actives 1.7% (n = 300,000); activation, % at 9 µM;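 active = mean replicate activation of at least 50% with a set share of replicates each reaching 50%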;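 also: 0% = median of the neutral control wells and 100% = twice that signal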
HSP90 refold inh = blocks HSP90-mediated luciferase refolding in reticulocyte lysate. inhibition, % at 5.6 µM. actives 0.91% (n = 290,000). Rabbit reticulocyte lysate, luciferase refolding luminescence, 3 h;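 active = inhibition above the screen-wide mean plus 3 SD, computed separately per campaign, cut at about 16% in these data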;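 also: 0% = DMSO wells and 100% = 60 µM geldanamycin wells; inhibitors lower the luminescence because luciferase stays unfolded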
pCIP destab = lowers stability of the mouse p/CIP coactivator protein | Q05BA5 | F442A p/CIP-EGFP cells, EGFP fluorescence, 16 h | decrease of EGFP signal, % at 10 µM | actives 0.01% (n = 290,000);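 active = EGFP signal decrease of at least 30% at 10 µM or well 3 SD below plate mean, unless failing retest; inactive = the rest, including hits failing retest or dose response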
Starred values were filed as active, the others as inactive. The list is not random: actives were taken first. Their share in the collection is about 3.8%.

Results for CC1CCCCN1S(=O)(=O)c1ccc(C(=O)Nc2nnc(-c3ccccn3)o2)cc1 (configuration not stated) ?
HSF1 inhib: 1.7; NALP1 yeast inh: 23.2; Hsp70 activator: -0.2; HSF1 activator: 18.0; HSP90 refold inh: -0.8; pCIP destab: -1.5

Results for Cc1ccc(C(=O)Nc2cccc3ccccc23)cc1 ?
HSF1 inhib: 20.5; NALP1 yeast inh: 2.4; HSF1 activator: 27.1; HSP90 refold inh: -1.9; pCIP destab: -0.7

How did O=C(c1ccc(-c2nc3ccccc3s2)o1)N1CCN(c2ccccc2O)CC1 do in these assays?
HSF1 inhib: 0.8; NALP1 yeast inh: 8.6; HSF1 activator: 19.9; HSP90 refold inh: 3.9; pCIP destab: -2.9

What do the screens show for `Cc1cccc(C(=O)N/N=C/c2ccc[nH]2)c1`?
HSF1 inhib: -4.6; NALP1 yeast inh: 33.1; Hsp70 activator: 0.0; HSF1 activator: -9.6; HSP90 refold inh: 1.6; pCIP destab: 1.2

How did COc1cc(C=C2C(=O)c3ccccc3C2=O)ccc1O do in these assays?
HSF1 inhib: 4.0; NALP1 yeast inh: -10.8; HSF1 activator: 5.0; HSP90 refold inh: 9.2; pCIP destab: -6.3

What do the screens show for `COc1ccc(S(=O)Cc2ccc(C(=O)NCc3cccc(OC)c3)o2)cc1` (configuration not stated)?
HSF1 inhib: 3.3; NALP1 yeast inh: -36.5; HSF1 activator: 10.9; HSP90 refold inh: 2.0; pCIP destab: -9.0

Results for CN1CCSc2ccc(C(=O)NCc3cccc(F)c3)cc21 ?
HSF1 inhib: 4.5; NALP1 yeast inh: 13.3; HSF1 activator: 22.6; HSP90 refold inh: -3.6; pCIP destab: 1.8

What do the screens show for `CCSc1nnc(-c2ccc(S(=O)(=O)NCc3cccs3)cc2)o1`?
HSF1 inhib: -68.1*; NALP1 yeast inh: 6.7; Hsp70 activator: -0.4; HSF1 activator: -71.5; HSP90 refold inh: 0.1; pCIP destab: -8.0

How did CCCc1ccc2oc(C(=O)N3CCC(C(N)=O)(N4CCCCC4)CC3)c(C)c2c1 do in these assays?
HSF1 inhib: -4.0; NALP1 yeast inh: 10.1; HSF1 activator: -13.4; HSP90 refold inh: -1.2; pCIP destab: -2.3

Results for C=CCn1c(=O)c2ccccc2n2c(SCC(=O)Nc3sc(C)c(CC)c3C(=O)OCC)nnc12 ?
HSF1 inhib: 20.2; NALP1 yeast inh: 16.5; Hsp70 activator: -0.4; HSF1 activator: 54.1*; HSP90 refold inh: -4.6; pCIP destab: -3.1

Results for COc1ccc(OC)c2sc(N(CCCN(C)C)C(=O)CCS(=O)(=O)c3ccccc3)nc12 ?
HSF1 inhib: 2.8; HSF1 activator: 5.3

Results for O=C(c1ccc2c(=O)n(C3CCCC3)c(=S)[nH]c2c1)N1CCc2ccccc21 ?
HSF1 inhib: 37.6; NALP1 yeast inh: -12.6; Hsp70 activator: 0.1; HSF1 activator: 91.2*; HSP90 refold inh: 0.6; pCIP destab: -9.0

Results for C/C(=N\Nc1ccc([N+](=O)[O-])cc1)c1ccco1 ?
HSF1 inhib: 14.9; NALP1 yeast inh: 30.4; Hsp70 activator: 0.5; HSF1 activator: 55.3*; HSP90 refold inh: -7.3; pCIP destab: -2.2

What do the screens show for `O=[N+]([O-])c1cccnc1N1CCC(c2cc(-c3ccc(Cl)cc3)n[nH]2)CC1`?
HSF1 inhib: 2.7; NALP1 yeast inh: 40.3*; Hsp70 activator: 0.1; HSF1 activator: 14.5; HSP90 refold inh: 1.1; pCIP destab: -3.7

Results for CC(C)NC(=S)Nc1c(N)[nH]c(=O)[nH]c1=O ?
HSF1 inhib: 4.7; NALP1 yeast inh: -10.2; HSF1 activator: -1.5; HSP90 refold inh: -0.5; pCIP destab: -16.1

Results for Fc1ccc(Cn2ccc(-c3cnc(-c4ccccc4)s3)n2)cc1 ?
HSF1 inhib: 39.0; NALP1 yeast inh: -13.2; Hsp70 activator: -0.1; HSF1 activator: 62.3*; HSP90 refold inh: -3.0; pCIP destab: -3.7

What do the screens show for `COc1ccc(OCc2cc(C(=O)NC3CCOC(C)(C)C3)no2)c2ccccc12` (configuration not stated)?
HSF1 inhib: 48.9; NALP1 yeast inh: 0.1; HSF1 activator: 93.1*; HSP90 refold inh: 12.9; pCIP destab: -7.1

How did CN(C)c1ccc(/C=C/c2ccc3ccccc3[n+]2C)cc1 do in these assays?
HSF1 inhib: -38.4; NALP1 yeast inh: 60.3*; Hsp70 activator: -0.3; HSF1 activator: -42.7; HSP90 refold inh: 3.7; pCIP destab: -48.8

How did Cc1cc(C)cc(NC(=O)C2CCCN2C(=O)Oc2ccccc2)c1 (configuration not stated) do in these assays?
HSF1 inhib: 0.7; NALP1 yeast inh: 5.5; Hsp70 activator: -0.4; HSF1 activator: 1.6; HSP90 refold inh: -1.2; pCIP destab: 0.8
